From the supplement of paper PMC13380429
Unmarked numbers belong to inactive results.

What follows are compounds tested on Vero E6 infected with SARS-CoV-2 (assay: inhibition of SARS-CoV-2 cytopathic effect; higher = more antiviral protection, active = above 15). Settings: 1 nM; 48 h.

SMILES	inhibition of SARS-CoV-2 cytopathic effect
NC(=O)c1ncn([C@@H]2O[C@H](CO)[C@@H](O)[C@H]2O)c1N [acadesine]	0.23%
NCc1cc(O)no1 [muscimol]	-0.61%
CCCn1c(=O)c2nc(C34CC5CC(CC3C5)C4)[nH]c2n(CCC)c1=O	1.22%
CCCCNNC(=O)c1ccc(Br)cc1	2.76%
CC(=O)C1=C(O)[C@@H]2[C@H]3c4c[nH]c5cccc(c45)C[C@H]3C(C)(C)N2C1=O [cyclopiazonic-acid]	0.48%
C=CCN1CC[C@]23c4c5ccc(O)c4O[C@H]2/C(=N/NC(=O)c2ccccc2)CC[C@@]3(O)[C@H]1C5 [naloxone-benzoylhydrazone]	-0.04%
CC(C)(C)C(=O)/C(=N/c1ccc(Cl)cc1)NNc1ccc(Cl)cc1	1.8%
O=C(Nc1ncc(SCCN2CCCC2)s1)[C@]1(c2ccc(S(=O)(=O)C3CC3)cc2)C[C@H]1C1CCCCC1	1.58%
CC(C)(C)NCC(O)c1cc(O)cc(O)c1 (stereo not drawn)	-2.09%
C#C[C@]1(O)CC[C@H]2[C@@H]3CCc4cc(O)ccc4[C@H]3CC[C@@]21C	0.97%
CCn1cc(C(=O)O)c(=O)c2cnc(N3CCCC3)nc21 [piromidic-acid]	-0.85%
C=CC(=O)Nc1cccc(Nc2nc(Nc3ccc(N4CCN(C(C)=O)CC4)cc3OC)ncc2C(F)(F)F)c1 [rociletinib]	-0.09%
CCOc1nc2cccc(C(=O)OCc3oc(=O)oc3C)c2n1Cc1ccc(-c2ccccc2-c2noc(=O)[nH]2)cc1 [azilsartan-medoxomil]	0.24%
